Rows were chosen to be rich in hits. Some 2.9% of all compounds tested hit in one or more screens of this group.
MEKK2mut PB1 HTS = MEK5 binding signal on mutant MEKK2 PB1, primary screen, biochemical, multiplex bead flow cytometry, Alexa488-MEK5; Alexa488-MEK5 binding to MEKK2 mutant; AID 1530, 2009; percent response, % at 10 µM; actives 0.35% (n = 290,000); in the data active means percent response above about 24%, passing the limit was not always enough
GRK2 aptamer HTS = compounds blocking aptamer binding on GRK2 – biochemical, human GRK2, bead flow cytometry, HTS, primary screen; Beta-adrenergic receptor kinase 1 (Homo sapiens), P25098; FAM-aptamer displacement from GRK2; inhibition of aptamer binding, % at 10 µM; actives 0.59% (n = 330,000); AID 488847, 2010;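 active means inhibition of aptamer binding above 40%, roughly 3 SD of noise, on plates passing a quality check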;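 further: median bead fluorescence of bound FAM aptamer so fluorescent compounds give negative values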
MEKK3 PB1 HTS = modulators of MEKK3-MEK5 PB1 binding, primary screen, biochemical, wildtype MEKK3, multiplex bead flow cytometry, Alexa488-MEK5; actives 1.4% (n = 290,000); bead-based flow cytometry, Alexa488-MEK5 binding to MEKK3; actives lie on both sides; 0 = blocked by unlabeled MEK5, 100 = vehicle; binding response (% of control), % at 10 µM;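 active means binding response more than 3 SD above or below the average of its plate-row segment, actives on both sides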;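 further: Alexa488 bead fluorescence after subtracting the streptavidin-only scavenger bead signal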
Target sequence (Q99759 whole entry, looked up): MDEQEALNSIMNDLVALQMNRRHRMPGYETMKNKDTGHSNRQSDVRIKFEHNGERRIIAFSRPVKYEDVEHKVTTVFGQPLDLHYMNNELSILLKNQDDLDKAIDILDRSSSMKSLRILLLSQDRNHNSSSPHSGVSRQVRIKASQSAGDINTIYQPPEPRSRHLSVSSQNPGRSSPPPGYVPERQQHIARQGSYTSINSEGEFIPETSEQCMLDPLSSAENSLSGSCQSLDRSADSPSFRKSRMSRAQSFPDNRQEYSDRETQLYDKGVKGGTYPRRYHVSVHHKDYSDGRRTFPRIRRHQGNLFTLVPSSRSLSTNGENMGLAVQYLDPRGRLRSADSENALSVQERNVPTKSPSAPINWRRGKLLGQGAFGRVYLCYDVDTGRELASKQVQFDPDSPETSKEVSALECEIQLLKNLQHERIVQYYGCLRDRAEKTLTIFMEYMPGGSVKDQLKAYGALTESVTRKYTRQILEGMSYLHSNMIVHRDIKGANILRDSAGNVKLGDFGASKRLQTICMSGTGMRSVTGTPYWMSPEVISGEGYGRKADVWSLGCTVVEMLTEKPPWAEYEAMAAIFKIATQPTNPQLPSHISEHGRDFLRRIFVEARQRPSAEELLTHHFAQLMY
MEKK2 WT-MEK5 = modulators of MEK5 binding to wildtype MEKK2, primary screen, biochemical, multiplex bead flow cytometry, Alexa488-MEK5. binding response (% of control), % at 10 µM. AID 1531, 2009. Mitogen-activated protein kinase kinase kinase 2 (Homo sapiens), Q9Y2U5. actives 1.1% (n = 290,000). Alexa488-MEK5 binding to MEKK2 WT; actives lie on both sides; in the data active means binding response below about 67% or above about 130%
Beta2AR agonist = beta2AR agonists driving receptor internalization, primary screen, cell-based, FAP fluorogen, flow cytometry. Beta-2 adrenergic receptor (Homo sapiens), P07550. response, % (test concentration not listed). Am2.2-beta2AR cells. actives 0.43% (n = 340,000);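 active means response above a set limit, near 3 SD of response in nonfluorescent compounds, cut at about 42% in these data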
Starred values were filed as active, the others as inactive; x = no result given; [ ] = another dose, or the depositor's remark.

SMILES	MEKK2mut PB1 HTS	GRK2 aptamer HTS	MEKK3 PB1 HTS	MEKK2 WT-MEK5	Beta2AR agonist
CNc1c2cccc(C)c2nc2c(C(=O)NCCN(C)C)cccc12	x	x	x	x	-186.7
Cc1cccc(C)c1NC(=O)CN1C(=O)NC(C)(C2CC2)C1=O (configuration not stated)	x	0.0	x	x	-6.6
O=c1c2c(-c3ccccc3)csc2nc2c3ccccc3c(NCCN3CCOCC3)nn12	-1.0	x	89.0	104.0	107.4*
C#CCOCCOCCOCCNc1nc(N2CCN(C(=O)CCCCCCCCCCNC(=O)[C@H](CCC(=O)O)n3cc(CCCCCN)nn3)CC2)nc(N2CCN(C(=O)CCCCCCCCCCNC(=O)[C@@H]([C@H](C)O)n3cc(C)nn3)CC2)n1	x	1.0	x	x	25.3
C/C(=N\NC(=O)C(C)Sc1ccccc1)c1ccc([N+](=O)[O-])cc1 (configuration not stated)	6.0	3.0	104.0	102.0	-0.4
C#CCOCCOCCOCCNc1nc(N2CCN(C(=O)[C@H](Cc3cc4ccccc4[nH]3)n3cc([C@@H](N)Cc4ccc(O)cc4)nn3)CC2)nc(N2CCN(C(=O)[C@H](Cc3cc4ccccc4[nH]3)n3cc([C@@H](N)CC(C)C)nn3)CC2)n1	54.0*	x	98.0	201.0*	73.0*
COc1ccc(/C=N/NC(=O)CCn2cnc(-c3ccccc3)c2-c2ccccc2)cc1	2.0	2.0	150.0*	106.0	10.0
Cc1cc(-c2nc3ncccc3o2)ccc1NC(=S)NC(=O)C(C)C	-1.0	0.0	104.0	103.0	61.9*
COc1ccc(N=c2oc3ccccc3cc2C(=O)Nc2ccccn2)cc1OC	2.0	72.0*	110.0	110.0	x
CCn1ncc(C2=NOC(C(=O)Nc3ccc(C)cc3)C2)c1C (configuration not stated)	-1.0	2.0	99.0	95.0	-1.0
O=C(O)c1cccc(-n2cccc2/C=C2\SC(=O)N(Cc3ccccc3F)C2=O)c1	-3.0	45.0*	91.0	90.0	2.4
O=C(NNC(=S)Nc1ccccc1)c1cc(Br)ccc1Cl	5.0	46.0*	102.0	110.0	6.0
CCOc1ccc(C(=O)CC(C(=O)O)N2CCCCC2)cc1 (configuration not stated)	x	43.0*	x	x	-2.0
O=C(COC(=O)CCc1c[nH]c2ccccc12)NC(c1ccccc1)c1ccccc1	0.0	0.0	136.0*	103.0	3.7
CCOC(=O)c1c(NC(=O)CN2C(=O)NC(C)(c3ccccc3)C2=O)sc(C)c1C (configuration not stated)	-2.0	0.0	96.0	93.0	11.4
Cc1nc(C)c(NC(=O)N2CCc3ccccc32)cc1NC(=O)N1CCc2ccccc21	6.0	6.0	99.0	100.0	0.9
CCCCn1c(N)c(N(CC)C(=O)C(c2ccccc2)c2ccccc2)c(=O)[nH]c1=O	64.0*	1.0	82.0	100.0	-2.9
O=C(COC(=O)CCc1c[nH]c2ccccc12)Nc1ccccc1	x	x	x	x	0.7
Cc1ccc(NC(=O)CSc2ncc(S(=O)(=O)c3ccccc3)c(=O)[nH]2)cc1C	2.0	1.0	100.0	101.0	-7.2
Cc1c(/C=N/Nc2nc3ccccc3[nH]2)c2ccccc2n1C	30.0	0.0	98.0	168.0*	11.6
Cc1ccc2nc3cc([N+](=O)[O-])cc([N+](=O)[O-])c3cc2c1	-5.0	x	107.0	96.0	58.7*
C#CCOCCOCCOCCNc1nc(N2CCN(C(=O)C(Cc3cc4ccccc4[nH]3)n3cc(C(N)Cc4ccc(O)cc4)nn3)CC2)nc(N2CCN(C(=O)C(Cc3cc4ccccc4[nH]3)n3cc(C(N)Cc4ccc(O)cc4)nn3)CC2)n1 (configuration not stated)	179.0*	x	98.0	298.0*	x
C#CCOCCOCCOCCNc1nc(N2CCN(C(=O)[C@H](CCC(=O)O)n3cc(C(N)CC(C)C)nn3)CC2)nc(N2CCN(C(=O)[C@H](Cc3cc4ccccc4[nH]3)n3cc(C(N)CC(C)C)nn3)CC2)n1 (some centres not stated)	8.0	0.0	98.0	107.0	-4.4
Cc1cccc(C)c1N=Nc1c(C)cc(O)cc1C	2.0	0.0	105.0	109.0	-0.9
COc1ccc(CCN(C)C(=O)CCc2nnc(-c3ccccc3)o2)cc1OC	-12.0	3.0	94.0	7.0*	-1.5
C=CCOC(=O)c1cc(-c2ccc(/C=C3\C(=O)NC(=O)C(C#N)=C3C)o2)ccc1Cl	x	x	x	x	0.2
C#CCOCCOCCOCCNc1nc(N2CCN(C(=O)CCCCCCCCCCNC(=O)[C@H](CCCCN)n3cc(C[C@@H](C)CC)nn3)CC2)nc(N2CCN(C(=O)CCCCCCCCCCNC(=O)[C@H](CCCCN)n3cc(C[C@@H](C)CC)nn3)CC2)n1	x	0.0	x	x	42.1*
CCN(CC)S(=O)(=O)c1ccc(Cl)c(NC(=O)COC(=O)/C=C/c2ccc(O)c(OC)c2)c1	0.0	100.0*	101.0	101.0	-5.6

Screening results deposited in PubChem by NMMLSC.
